Compounds without any hit were thinned out: in the full panel of roughly 83,000, 20% have a hit.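 Testing used 96-well plates and a 48-hour single-concentration exposure. Example: -40 means 40% of the starting cells died.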 A number with no mark means an inactive call. Active and inactive are the calls of the source. Rule for the calls: active = growth percent below 10; inactive = the rest.

What all share (test): NCI-60 one-dose screen, 48 h (100 = growth as untreated, 0 = no growth, -100 = all killed)
In one test the test system is HCT-15 colon. The conditions noted are these: 10 µM unless noted.
Another test relates to HT29 colon. The conditions noted are these: 10 µM unless noted.
The next test concerns SNB-75 CNS. The conditions noted are these: 10 µM unless noted.
Another test relates to SNB-19 CNS. The conditions noted are these: 10 µM unless noted.
In a further test the test system is U251 CNS. The conditions noted are these: 10 µM unless noted.
A further test relates to PC-3 prostate. The conditions noted are these: 10 µM unless noted.
Another test relates to SK-MEL-5 melanoma. The conditions noted are these: 10 µM unless noted.
The next test deals with UACC-62 melanoma. Conditions: 10 µM unless noted.
In a further test the test system is LOX IMVI melanoma. The conditions noted are these: 10 µM unless noted.
The next test deals with SK-MEL-28 melanoma. Conditions: 10 µM unless noted.
Another test has as its system SK-MEL-2 melanoma. Conditions: 10 µM unless noted.
The next test deals with EKVX NSCLC. The conditions noted are these: 10 µM unless noted.
The next test concerns SN12C renal. Conditions: 10 µM unless noted.
The test system of the next test is UO-31 renal. The conditions noted are these: 10 µM unless noted.
Another test relates to TK-10 renal. Conditions: 10 µM unless noted.
The next test has as its system ACHN renal. Conditions: 10 µM unless noted.
Another test deals with CAKI-1 renal. The conditions noted are these: 10 µM unless noted.
In another test the test system is A498 renal. The conditions noted are these: 10 µM.
For a further test, the system named is HL-60(TB) leukemia. Conditions: 10 µM unless noted.
The next test relates to CCRF-CEM leukemia. Conditions: 10 µM unless noted.

Take `O=P1(NCCCl)OCCCN1CCCl` (stereo not drawn): the growth with HCT-15 colon was 98.9%; in the test on HT29 colon, 103%; in the test on SNB-75 CNS, 115%; with SNB-19 CNS, 111%; with U251 CNS, 117%; in the test with PC-3 prostate, 93.7%. For the same compound, the growth with SK-MEL-5 melanoma was 112%; in the test with UACC-62 melanoma it was 107%; in the test on LOX IMVI melanoma, 99.8%; with SK-MEL-28 melanoma it was 116%; in the test with SK-MEL-2 melanoma, 99.6%; with EKVX NSCLC, 105%. For the same compound, the growth is 101% in the test with SN12C renal; 87.5% in the test with UO-31 renal; 97.7% in the test with TK-10 renal; 98.8% in the test with ACHN renal; 99% in the test on CAKI-1 renal; 108% with A498 renal. Moreover, the growth is 100% in the test with HL-60(TB) leukemia and 99.1% in the test with CCRF-CEM leukemia.
Turning to `C=CC1=C[C@@H]2[C@@H]3O[C@]4(CC[C@H](O4)[C@@H](C)C[C@@H](O)C3=O)C[C@H](O)C3=NCC[C@@]32CC1`, the growth in the test with HCT-15 colon is -13.9% (active); with HT29 colon, -13.6% (active); with SNB-75 CNS, -95.8% (active); in the test on SNB-19 CNS it was -16.2% (active); in the test on U251 CNS it was -7% (active); in the test on PC-3 prostate, -20.1% (active). In addition, the growth with SK-MEL-5 melanoma is -90.2% (active); in the test on UACC-62 melanoma it was -68.3% (active); in the test with LOX IMVI melanoma, -59.9% (active); with SK-MEL-28 melanoma, -59.8% (active); with SK-MEL-2 melanoma, -45.1% (active); with EKVX NSCLC it was -29.1% (active). The growth is -15% (active) with SN12C renal; -38.8% (active) in the test with UO-31 renal; -21% (active) in the test on TK-10 renal; -64.8% (active) in the test on ACHN renal; -11.4% (active) with CAKI-1 renal; -82.6% (active) in the test with A498 renal. For the same compound, the growth in the test on HL-60(TB) leukemia was -5.3% (active); with CCRF-CEM leukemia, 4.16% (active).
In the case of `CCOC(=O)N1CC1`, the growth with HCT-15 colon is 96.3%; in the test with HT29 colon, 97.5%; in the test with SNB-75 CNS, 90.8%; in the test on SNB-19 CNS it was 98.4%; with U251 CNS, 96.3%; in the test on PC-3 prostate, 88.1%. In addition, the growth was 101% in the test on SK-MEL-5 melanoma; 88.4% in the test on UACC-62 melanoma; 92.7% in the test with LOX IMVI melanoma; 103% in the test on SK-MEL-28 melanoma; 105% in the test on SK-MEL-2 melanoma; 84% in the test with EKVX NSCLC. Besides, the growth is 95.8% in the test on SN12C renal; 80.7% with UO-31 renal; 112% with TK-10 renal; 94.8% with ACHN renal; 95.1% in the test with CAKI-1 renal; 111% in the test on A498 renal.
Take `CC(=O)O[C@H]1CC[C@H]2[C@@H]3CC=C4c5nc(-c6ccccc6)sc5CC[C@]4(C)[C@H]3CC[C@]12C`: the growth in the test with HCT-15 colon is 9.12% (active); in the test with HT29 colon, -31.5% (active); in the test with SNB-75 CNS, 91.4%; in the test on SNB-19 CNS it was 67.4%; in the test with U251 CNS, 47.5%; with PC-3 prostate it was 72.3%. In addition, the growth with SK-MEL-5 melanoma is 59.9%; in the test with UACC-62 melanoma, 50.7%; with LOX IMVI melanoma it was 29.8%; in the test with SK-MEL-28 melanoma, 90.4%; in the test with SK-MEL-2 melanoma, 82%; in the test on EKVX NSCLC it was 79.6%. Also, the growth with SN12C renal was 85.5%; in the test with UO-31 renal, 78.2%; with TK-10 renal it was 92.4%; in the test on ACHN renal it was 91.8%; in the test with CAKI-1 renal, 67.5%; in the test with A498 renal, 75.2%. In addition, the growth was 82.1% in the test on HL-60(TB) leukemia and 28.4% with CCRF-CEM leukemia.
As to `CN1CCCCC1C(C)(O)c1ccccc1` (stereo not drawn), the growth in the test with HCT-15 colon is 100%; in the test with HT29 colon, 93.4%; in the test on SNB-75 CNS, 93%; in the test with SNB-19 CNS, 107%; in the test with U251 CNS, 101%; in the test with PC-3 prostate, 82.1%. In addition, the growth was 104% with SK-MEL-5 melanoma; 104% in the test on UACC-62 melanoma; 99% in the test with LOX IMVI melanoma; 105% in the test on SK-MEL-28 melanoma; 106% with SK-MEL-2 melanoma; 96.3% with EKVX NSCLC. In addition, the growth with SN12C renal is 102%; in the test with UO-31 renal, 92.5%; in the test on TK-10 renal, 94.9%; in the test on ACHN renal it was 108%; in the test with CAKI-1 renal, 96.4%; in the test on A498 renal, 101%. The growth with HL-60(TB) leukemia was 114%.
Consider `COC1=CC(=O)O[C@@H](/C=C/c2ccc3c(c2)OCO3)C1`, for which the growth with HCT-15 colon was 103%; in the test with HT29 colon, 111%; with SNB-75 CNS it was 116%; in the test with SNB-19 CNS it was 101%; with U251 CNS, 97.9%; in the test on PC-3 prostate, 83.5%. Moreover, the growth with SK-MEL-5 melanoma was 116%; in the test with UACC-62 melanoma it was 94%; in the test on LOX IMVI melanoma, 98.2%; in the test on SK-MEL-28 melanoma, 120%; in the test with SK-MEL-2 melanoma, -20.1% (active); in the test with EKVX NSCLC, 114%. In addition, the growth is 100% in the test with SN12C renal; 87.5% with UO-31 renal; 102% in the test with TK-10 renal; 110% with ACHN renal; 107% in the test with CAKI-1 renal; 59.2% in the test on A498 renal. Also, the growth with HL-60(TB) leukemia is 114%; in the test on CCRF-CEM leukemia, 61.2%.
For the compound `COc1cc(NC(C)CCCNC2CN3CCC2CC3)c2ncccc2c1` (stereo not drawn), the growth with HCT-15 colon is 65.8%; with HT29 colon, 27%; in the test on SNB-75 CNS it was 78.1%; in the test on SNB-19 CNS, 86.5%; in the test on U251 CNS, 77.7%; in the test with PC-3 prostate, 55.6%. The growth is 70% in the test with SK-MEL-5 melanoma; 38% in the test on UACC-62 melanoma; 76.1% with LOX IMVI melanoma; 95.3% in the test with SK-MEL-28 melanoma; 91.7% in the test on SK-MEL-2 melanoma; 71.2% with EKVX NSCLC. In addition, the growth in the test with SN12C renal is 86%; in the test with UO-31 renal, 38.3%; in the test on TK-10 renal, 79.8%; in the test with ACHN renal, 84.9%; in the test on CAKI-1 renal, 78.1%; with A498 renal, 57.2%. In addition, the growth in the test with HL-60(TB) leukemia was 65.9%; with CCRF-CEM leukemia, 77.7%.
Regarding `O=c1[nH]c2ccc([N+](=O)[O-])cc2c(=O)o1`, the growth in the test on HCT-15 colon was 99%; in the test on HT29 colon it was 113%; in the test on SNB-75 CNS, 113%; with SNB-19 CNS it was 102%; in the test with U251 CNS it was 106%; in the test with PC-3 prostate, 92.8%. The growth in the test with SK-MEL-5 melanoma was 95.3%; in the test with UACC-62 melanoma, 100%; with LOX IMVI melanoma, 99.9%; with SK-MEL-28 melanoma, 105%; in the test on SK-MEL-2 melanoma, 111%; in the test with EKVX NSCLC, 107%. For the same compound, the growth in the test on SN12C renal was 98.2%; with UO-31 renal it was 90.7%; with TK-10 renal, 104%; with ACHN renal it was 93.3%.

The values above are taken from PubChem BioAssay (NCI).
